These results are taken from PubChem BioAssay (NCI).

Each structure is given as a SMILES string. About 83,000 compounds went through this panel and 20% of them were active in at least one assay; those are over-represented in the sample as a whole.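 Single-concentration screen, 48 h exposure, 96-well plates. Endpoint: percent growth. Below 10 = active.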 Values without a mark were called inactive. The source made the active and inactive calls.

In this test the test system is HL-60(TB) leukemia. The test can be described thus: NCI-60 one-dose screen, 48 h (100 = growth as untreated, 0 = no growth, -100 = all killed). Conditions: 10 µM unless noted.
For `CC(C)n1c(/C=C/[C@@H](O)C[C@@H](O)CC(=O)O)c(-c2ccc(F)cc2)c2ccccc21`, the growth is 91.4%. As for `C=C1N(C)c2ccc(Cl)cc2C1(C)C`, the growth was 6.42% (active).

For the compound `COc1ncnc2[nH]cc(CN3CCN(c4ccc(F)cc4)CC3)c12`, the growth is 101%. Take `CNc1ccc(Br)cc1-c1n[nH]c(=O)[nH]c1=O`: the growth is 104%.

In the case of `CC1=CC(=O)N(c2cccc3c(N4C(=O)C=C(C)C4=O)cccc23)C1=O`, the growth was -1.53% (active). For `COc1ccc(S(=O)(=O)N2CC3(COC3)C2)cc1NC(=O)c1[nH]c(C)c2c1CCCCC2=O`, the growth was -11% (active).

On to `COc1cc(NC(=O)c2cccc(-c3cc(=O)c4c(O)c(OC)c(OC)cc4o3)c2)cc(OC)c1OC`, for which the growth is 78%.

`O=C(NC1CCCCCC1)c1ccc2c(=O)n3c(nc2c1)CCCCC3`: the growth is 144%. Take `O=C(O)C(/C=C/c1ccco1)=N\Nc1nc(-c2ccc(Cl)cc2)cs1`: the growth is 52.2%. Turning to `CC1=C(C#N)C(=O)NC(C)C1` (stereo not given), the growth was 91%. Regarding `COc1ccc(/C=C/c2c(C(=O)/C=C/c3cccs3)c(C)nc3ccccc23)cc1`, the growth was 69.6%.

In the case of `COc1c(O)c(O)cc2c3c(oc12)CC(c1ccc2c(c1)OCO2)CC3=O` (stereo not given), the growth is 61.1%. The result for `CC(C)Sc1nc(NNC(N)=S)c(C#N)c(-c2ccc(F)cc2)n1` reads 94.9%.

As to `O=C(Nc1ccc(Oc2ccc(NC(=O)Nc3ccccc3Cl)cc2)cc1)Nc1ccccc1Cl`, the growth is 51.7%. In the case of `Clc1nc(Nc2ccccc2)nc(Nc2ccccc2)n1`, the growth was 65.6%. With `Cc1sc2nc(CSc3nnc(-c4ccco4)o3)[nH]c(=O)c2c1C`, the growth was 68.6%. For `Nc1nc(Cl)c2c(ncn2Cc2ccc(CCl)cc2)n1`, the growth is 90.5%. `Cn1nnnc1-c1ccc(N)cc1`: the growth is 94.4%.

Take `S=c1cc(S)c2cc(Br)ccc2[nH]1`: the growth is 101%. Take `CCCCOc1nc2c(C)cccc2cc1C1CNC(=O)c2ccccc2N1` (stereo not given): the growth is 26.2%. For the compound `CCN(CCO)CC(=O)c1cc(Cl)cc(Cl)c1Cl`, the growth is 106%.

`COc1ccc(C2=Nc3c(N)ncnc3NC(c3ccc4c(c3)OCO4)C2)cc1` (stereo not given): the growth is 124%. On to `O=C(/C=C/c1cccc(Cl)c1)c1ccc(O)c(CN2CCN(c3cc4c(cc3F)c(=O)c(C(=O)O)cn4C3CC3)CC2)c1`, for which the growth was 27.3%.

Regarding `CCOC(=O)c1c2c(n3ccccc13)C(=O)c1ncccc1C2=O`, the growth was -28.8% (active). Turning to `Cc1ccc(Cn2c(-c3cccs3)nc3ccccc32)cc1`, the growth is 122%. Take `COc1cc(/C=C2\CCCC3C2=Nc2ccccc2NC3c2cc(OC)c(OC)c(OC)c2)cc(OC)c1OC` (stereo not given): the growth was 1.55% (active). Regarding `COc1ccc(/C(=N/O)c2cc(OC)c(OC)c(OC)c2)c(OC)c1N`, the growth was -24.6% (active). Take `CC(=O)CC(c1cccs1)c1c(-c2ccccc2)[nH]c2ccccc12` (stereo not given): the growth is 99.8%. For the compound `COc1cc(-c2nc3c(c(C)nc4c3nnn4-c3ccccc3)c(=O)o2)cc(OC)c1OC`, the growth was 105%. The result for `COc1ccccc1OCC(O)CO` (stereo not given) reads 74.1%; that for `O=C(Nc1ccc(Oc2ccc(F)cc2)c(Cl)c1)c1cccnc1`, 83.2%. As for `S=C(NCCNC(=S)[S][Sn]([c]1ccccc1)([c]1ccccc1)[c]1ccccc1)[S][Sn]([c]1ccccc1)([c]1ccccc1)[c]1ccccc1`, the growth is -31% (active). The result for `c1ccc(/C(=N\Nc2ccc3ccccc3n2)c2ccccn2)cc1` reads -29.8% (active); that for `CCCCCN1C=C/C(=C\C(=O)N2CCCc3ccccc32)c2ccccc21`, 54.8%; that for `Cc1cc2[nH]c(=O)c3c4ncccc4cn3c2cc1C`, 37.2%. In the case of `COc1ccc(-c2c3c(nc4n[nH]c(-c5ccc(Cl)cc5)c24)-c2ccccc2C(=O)C3=O)cc1`, the growth was 11.7%. For the compound `O=S(=O)(O)c1cc(O)c2c(N=Cc3ccccc3O)c(S(=O)(=O)O)ccc2c1`, the growth is 101%. The figure for `CN1CCN(C(=O)[C@]23CCC(C)(C)C[C@H]2C2=CC[C@@H]4[C@@]5(C)C/C(=C/c6ccncc6)C(=O)C(C)(C)[C@@H]5CC[C@@]4(C)[C@]2(C)CC3)CC1` is -41.7% (active). As to `CC(=O)N1c2ccccc2NC2=C(C(=O)NC2(C)C)C1c1ccco1` (stereo not given), the growth was 65.1%. As to `COc1ccc(-c2cc(C#N)c(NNC(C)=O)[nH]2)cc1`, the growth is 11.4%.
